Measured values from PubChem BioAssay (EPA / NIEHS).
“And” between values parts separate entries of the source, which are not always exact repeats. Equal values may be shown once. A structure can be active in one record and inactive in another. The source made the active and inactive calls. The calls were made as follows: active = hit-call score of the fitted dose curve at least 0.9, where 1 is the maximum; inactive = score below 0.9.

Assays:
[1] = read-out: Urokinase-type plasminogen activator receptor (uPAR), PLAUR (gene 5329); experiment: BSK_4H_uPAR: BioMAP Diversity Plus: 4H Assay for Urokinase-type plasminogen activator receptor (uPAR) Biomarker Activity (AID 2283030); details: primary human endothelial cells (HUVEC); actives raise or lower the signal
How it was run: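 Cell-surface uPAR ELISA signal, measured 24 h after dosing human umbilical vein endothelial cells, was analyzed with bidirectional fitting relative to DMSO. Parallel SRB staining of total protein tracked overt cytotoxicity.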

[2] = read-out: Vascular endothelial growth factor receptor 2 (Homo sapiens) (UniProt P35968); experiment: BSK_4H_VEGFRII: BioMAP Diversity Plus: 4H Assay for Vascular endothelial growth factor receptor 2 (VEGFR2) Biomarker Activity (AID 2283031); details: primary human endothelial cells (HUVEC); actives raise or lower the signal
How it was run: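 ELISA read-out of VEGFRII in primary human umbilical vein endothelium, taken 24 h after chemical treatment. Responses are expressed relative to DMSO, with bidirectional fitting.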

[3] = read-out: Human Leukocyte Antigen - DR isotype (HLADR), HLA-DRA (gene 3122); experiment: BSK_BE3C_HLADR: BioMAP Diversity Plus: BE3C Assay for Human Leukocyte Antigen - DR isotype (HLADR) Biomarker Activity (AID 2283032); details: primary human bronchial epithelial cells; actives raise or lower the signal
How it was run: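 Signal came from an ELISA for HLA-DR in human bronchial epithelial primary cells harvested 24 h after treatment; gain- and loss-of-signal fitting used DMSO controls as reference.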

[4] = read-out: Vascular cell adhesion molecule 1 (VCAM1), VCAM1 (gene 7412); experiment: BSK_4H_VCAM1: BioMAP Diversity Plus: 4H Assay for Vascular cell adhesion molecule 1 (VCAM1) Biomarker Activity (AID 2283033); details: primary human endothelial cells (HUVEC); actives raise or lower the signal;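 as to outcome: cell-surface VCAM-1 protein measured by ELISA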
How it was run: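 Endpoint derived from bidirectional fitting against DMSO controls of VCAM-1 ELISA signal in umbilical vein endothelial cells sampled at 24 h following treatment.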

[5] = read-out: Interferon-gamma inducible Protein 10 (IP10), CXCL10 (gene 3627); experiment: BSK_BE3C_IP10: BioMAP Diversity Plus: BE3C Assay for Interferon-gamma inducible Protein 10 (IP10) Biomarker Activity (AID 2283034); details: primary human bronchial epithelial cells; actives raise or lower the signal
How it was run: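 Using primary human bronchial epithelial cultures, the assay captures IP-10 by ELISA one day (24 h) after exposure. Parallel SRB staining of total protein flags overt cytotoxicity. Fits run bidirectionally relative to DMSO.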

[6] = read-out: Plasminogen activator inhibitor-1 (PAI1), SERPINE1 (gene 5054); experiment: BSK_BE3C_PAI1: BioMAP Diversity Plus: BE3C Assay for Plasminogen activator inhibitor-1 (PAI1) Biomarker Activity (AID 2283037); details: primary human bronchial epithelial cells; actives raise or lower the signal
How it was run: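 PAI-1 biomarker levels in treated human bronchial epithelial cells are determined by ELISA at 24 h. Both increases and decreases relative to DMSO are fitted.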

[7] = read-out: urokinase plasminogen activator (uPA), PLAU (gene 5328); experiment: BSK_BE3C_uPA: BioMAP Diversity Plus: BE3C Assay for urokinase plasminogen activator (uPA) Biomarker Activity (AID 2283038); details: primary human bronchial epithelial cells; actives raise or lower the signal;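 as to outcome: uPA protein level quantified by ELISA in cell cultures; uPA read one day after compound addition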
How it was run: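 Bronchial epithelial cells (human, primary); chemical 24 h; uPA by ELISA; bidirectional fit vs DMSO. SRB (0.1%, after 10% TCA fixation, 560 nm) in parallel cultures for cytotoxicity.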

[8] = read-out: Urokinase-type plasminogen activator receptor (uPAR), PLAUR (gene 5329); experiment: BSK_BE3C_uPAR: BioMAP Diversity Plus: BE3C Assay for Urokinase-type plasminogen activator receptor (uPAR) Biomarker Activity (AID 2283039); details: primary human bronchial epithelial cells; actives raise or lower the signal;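 as to outcome: cells exposed to compound for one day before measurement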
How it was run: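 A uPAR ELISA serves as the readout, taken 24 h after treating primary human bronchial epithelial cells. Responses in either direction are fitted against DMSO, which defines baseline activity.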

[9] = read-out: Interleukin-6 (IL6), IL6 (gene 3569); experiment: BSK_CASM3C_IL6: BioMAP Diversity Plus: CASM3C Assay for Interleukin-6 (IL6) Biomarker Activity for (AID 2283040); details: primary human coronary artery smooth muscle cells; actives raise or lower the signal
[10] = read-out: Tissue plasminogen activator (tPA), PLAT (gene 5327); experiment: BSK_BE3C_tPA: BioMAP Diversity Plus: BE3C Assay for Tissue plasminogen activator (tPA) Biomarker Activity (AID 2283041); details: primary human bronchial epithelial cells; actives raise or lower the signal;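 as to outcome: tPA level quantified by ELISA one day after compound addition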
How it was run: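 Bidirectional curve fitting relative to DMSO defined activity, with tPA detected by ELISA in chemically treated human bronchial epithelial primary cells at 24 hours.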

[11] = read-out: Interleukin-8 (IL8), CXCL8 (gene 3576); experiment: BSK_CASM3C_IL8: BioMAP Diversity Plus: CASM3C Assay for Interleukin-8 (IL8) Biomarker Activity (AID 2283042); details: primary human coronary artery smooth muscle cells; actives raise or lower the signal;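 also: IL-8 protein level quantified by ELISA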
[12] = read-out: Human Leukocyte Antigen - DR isotype (HLADR), HLA-DRA (gene 3122); experiment: BSK_CASM3C_HLADR: BioMAP Diversity Plus: CASM3C Assay for Human Leukocyte Antigen - DR isotype (HLADR) Biomarker Activity (AID 2283043); details: primary human coronary artery smooth muscle cells; actives raise or lower the signal;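 also: cell-surface HLA-DR protein level quantified by ELISA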
[13] = read-out: Macrophage colony-stimulating factor (MCSF), CSF1 (gene 1435); experiment: BSK_CASM3C_MCSF: BioMAP Diversity Plus: CASM3C Assay for Macrophage colony-stimulating factor (MCSF) Biomarker Activity (AID 2283044); details: primary human coronary artery smooth muscle cells; actives raise or lower the signal;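 also: M-CSF protein amount quantified by ELISA after 24 h exposure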
[14] = read-out: Low-density lipoprotein receptor (LDLR), LDLR (gene 3949); experiment: BSK_CASM3C_LDLR: BioMAP Diversity Plus: CASM3C Assay for Low-density lipoprotein receptor (LDLR) Biomarker Activity (AID 2283045); details: primary human coronary artery smooth muscle cells; actives raise or lower the signal;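 also: LDLR protein level on the cell surface quantified by ELISA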
[15] = read-out: Monocyte Chemoattractant Protein-1 (MCP1), CCL2 (gene 6347); experiment: BSK_CASM3C_MCP1: BioMAP Diversity Plus: CASM3C Assay for Monocyte Chemoattractant Protein-1 (MCP1) Biomarker Activity (AID 2283046); details: primary human coronary artery smooth muscle cells; actives raise or lower the signal;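 also: MCP-1 level quantified by ELISA 24 h after dosing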
[16] = BSK_CASM3C_Proliferation: Cell Proliferation Assessment in the BioMAP Diversity Plus: CASM3C Assay (AID 2283047); details: primary human coronary artery smooth muscle cells;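 also: sulforhodamine B total protein stain as relative cell number at 560 nm; sub-confluent cells exposed 48 h before staining; fitted both ways against DMSO so gain or loss of cell number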
[17] = read-out: Monokine induced gamma interferon (MIG), CXCL9 (gene 4283); experiment: BSK_CASM3C_MIG: BioMAP Diversity Plus: CASM3C Assay for Monokine induced gamma interferon (MIG) Biomarker Activity (AID 2283048); details: primary human coronary artery smooth muscle cells; actives raise or lower the signal
[18] = read-out: serum amyloid A (SAA), SAA1 (gene 6288); experiment: BSK_CASM3C_SAA: BioMAP Diversity Plus: CASM3C Assay for serum amyloid A (SAA) Biomarker Activity (AID 2283049); details: primary human coronary artery smooth muscle cells; actives raise or lower the signal;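 also: SAA protein level quantified by ELISA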
[19] = read-out: Monokine induced gamma interferon (MIG), CXCL9 (gene 4283); experiment: BSK_BE3C_MIG: BioMAP Diversity Plus: BE3C Assay for Monokine induced gamma interferon (MIG) Biomarker Activity (AID 2283035); details: primary human bronchial epithelial cells; actives raise or lower the signal;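 as to outcome: MIG protein measured by ELISA in BE3C cultures after 24 h of dosing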
How it was run: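 Primary human bronchial epithelial cells treated for 24 h; MIG levels measured by ELISA, fitted bidirectionally versus DMSO. Parallel SRB total-protein staining assessed cytotoxicity.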

[20] = read-out: Transforming growth factor beta 1 (TGFb1), TGFB1 (gene 7040); experiment: BSK_BE3C_TGFb1: BioMAP Diversity Plus: BE3C Assay for Transforming growth factor beta 1 (TGFb1) Biomarker Activity (AID 2283036); details: primary human bronchial epithelial cells; actives raise or lower the signal
How it was run: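 In this human primary bronchial epithelial system, an ELISA quantified TGF-b1 one day after dosing. Endpoint changes in either direction were fitted relative to DMSO.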

**Q.** With `C=CC(=O)OCCC(F)(F)C(F)(F)C(F)(F)C(F)(F)F` as the molecule, how does the outcome [1] read?
**A.** inactive

**Q.** And the outcome [2]?
**A.** inactive

**Q.** What about the outcome [3] of the same molecule?
**A.** inactive

**Q.** And the AC50 [4]?
**A.** 21.1 µM (active)

**Q.** What about the outcome [4] of the same molecule?
**A.** inactive

**Q.** What about the outcome [5] of the same molecule?
**A.** inactive

**Q.** What about the outcome [6] of the same molecule?
**A.** inactive

**Q.** What about the outcome [7] of the same molecule?
**A.** inactive

**Q.** And the outcome [8]?
**A.** inactive

**Q.** What about the outcome [9] of the same molecule?
**A.** inactive

**Q.** And the outcome [10]?
**A.** inactive

**Q.** And the outcome [11]?
**A.** inactive

**Q.** And the outcome [12]?
**A.** inactive

**Q.** What about the outcome [13] of the same molecule?
**A.** inactive

**Q.** And the outcome [14]?
**A.** inactive

**Q.** What about the outcome [15] of the same molecule?
**A.** inactive

**Q.** And the AC50 [16]?
**A.** 15 µM (active)

**Q.** And the outcome [16]?
**A.** inactive

**Q.** What about the AC50 [17] of the same molecule?
**A.** 41.1 µM (active) and 30 µM (active)

**Q.** What about the outcome [18] of the same molecule?
**A.** inactive

**Q.** What does the source list for `Cc1cc(C)c(O)c(C(C)(C)C)c1`?
**A.** AC50 [1]: 37.7 µM (active); outcome [2]: inactive; AC50 [3]: 29.5 µM (active); AC50 [4]: 30.4 µM (active); AC50 [5]: 31 µM (active); AC50 [19]: 36 µM (active); AC50 [20]: 29.8 µM (active); AC50 [6]: 27.9 µM (active); AC50 [7]: 28.7 µM (active); AC50 [8]: 28.2 µM (active); AC50 [9]: 29.6 µM (active); AC50 [10]: 29.6 µM (active); outcome [11]: inactive; AC50 [12]: 25.5 µM (active); AC50 [13]: 22.7 µM (active); AC50 [14]: 20 µM (active); AC50 [15]: 24.9 µM (active); AC50 [16]: 25.3 µM (active); AC50 [17]: 29.3 µM (active); AC50 [18]: 20 µM (active)

**Q.** With `NC(=O)C(F)(F)C(F)(F)C(F)(F)C(F)(F)C(F)(F)C(F)(F)C(F)(F)F` as the molecule, how does the outcome [1] read?
**A.** inactive

**Q.** And the outcome [2]?
**A.** inactive

**Q.** What about the outcome [3] of the same molecule?
**A.** inactive

**Q.** What about the outcome [4] of the same molecule?
**A.** inactive

**Q.** What about the outcome [5] of the same molecule?
**A.** inactive

**Q.** And the outcome [19]?
**A.** inactive

**Q.** What about the outcome [6] of the same molecule?
**A.** inactive

**Q.** And the outcome [7]?
**A.** inactive

**Q.** What about the outcome [8] of the same molecule?
**A.** inactive

**Q.** What about the outcome [9] of the same molecule?
**A.** inactive

**Q.** And the outcome [10]?
**A.** inactive

**Q.** And the outcome [11]?
**A.** inactive

**Q.** And the outcome [12]?
**A.** inactive

**Q.** And the outcome [13]?
**A.** inactive

**Q.** What about the outcome [14] of the same molecule?
**A.** inactive

**Q.** And the outcome [15]?
**A.** inactive

**Q.** And the outcome [16]?
**A.** inactive

**Q.** And the outcome [17]?
**A.** inactive

**Q.** What about the outcome [18] of the same molecule?
**A.** inactive
